Where “and” joins values, the source holds several entries; their conditions need not be identical. Identical values can stand only once. Inconclusive results are not listed. The source holds several records for some structures; these can differ, active in one and inactive in another. Calls of active or inactive are those of the source. Calls follow the shape of the dose curve; as a rule, active = well fitted activation curve with a large enough effect in the repeat runs; inconclusive = weak or mixed curves; inactive = flat fitted curve, though single readings scatter.

Experimental findings from PubChem BioAssay (Tox21) are described below.
% is scaled to controls: 0 for no effect and ±100 for the full control effect; potency is read from the fitted curve at half-maximal effect.

A short description of this assay: A CellTox Green Cytotoxicity Assay to monitor cytotoxicity in HEK293 cells - 32 hour (AID 1224881). Also: nearly all actives have a fitted effect of over 40% in size. As to conditions: CellTox Green fluorescence; series mostly up to 76.8 µM; cytotoxicity increase: at the top concentration. The text has this: National Center for Advancing Translational Sciences [NCATS]
NIH Chemical Genomics Center [NCGC]
U.S. Environmental Protection Agency [EPA]
National Institutes of Environmental Health Sciences [NIEHS]
National Toxicology Program [NTP]
Cell-based models are critical for drug discovery. Determining the natural cytotoxic effects resulting from test compounds is an essential research activity. A CellTox Green Cytotoxicity Assay to monitor cytotoxicity in real time of continues cell culture during 40 hours of the compound treatment was used to screen Tox21 10K library compounds in Hek293 cells. CellTox Green Cytotoxicity Assay is a nonlytic, homogeneous, biofluorescent method to measure cytotoxicity in cell culture after experimental manipulation. The assay system uses a proprietary asymmetric cyanine dye that is excluded from viable cells but preferentially stains the dead cell's DNA. […] Viable cells produce no appreciable increases in fluorescence. Therefore, the fluorescence signal produced by the binding interaction with dead cell DNA is proportional to cytotoxicity.
The mixture of Hek293 cell suspension and reagents were dispensed at 600cells/6 ul/well in 1536-well tissue culture treated black solid bottom plates using a Multidrop dispenser. After the assay plates were incubated at a 37 C/5% CO2 incubator for 5 hours, 23 nL of compounds dissolved in DMSO, positive and negative controls was transferred to the assay plate by a pintool work station. The plates were incubated at 37 C for 40 hours. The fluorescence intensity were measured at 0h, 8h, 16h, 24h, 32h and 40h time points using ViewLux plate reader during compound treatment.
For `COP(=S)(OC)Oc1cc(Cl)c(Br)cc1Cl`, the “cytotoxicity increase” value is -0.118% (inactive).

Take `NNC(=O)c1ccccc1`: the “cytotoxicity increase” value is -5.38% (inactive).

Consider `O=C1c2ccccc2C(=O)C1C(=O)C(c1ccccc1)c1ccc(Cl)cc1` (stereo not given), for which the “cytotoxicity increase” value is 18.7% (inactive).

Turning to `CC[C@H](C)[C@H]1O[C@]2(C=C[C@@H]1C)C[C@@H]1C[C@@H](C/C=C(\C)[C@@H](O[C@H]3C[C@H](OC)[C@@H](O[C@H]4C[C@H](OC)[C@@H](O)[C@H](C)O4)[C@H](C)O3)[C@@H](C)/C=C/C=C3\CO[C@@H]4[C@H](O)C(C)=C[C@@H](C(=O)O1)[C@]34O)O2`, the “cytotoxicity increase” value is 19.8% [at 35.3 µM] (inactive).

As for `CC(C)(C)C(O)C(Oc1ccc(-c2ccccc2)cc1)n1cncn1` (stereo not given), the “cytotoxicity increase” value was 12.2% (inactive).

Take `Cc1cc(C)cc(OP(=O)(Oc2cc(C)cc(C)c2)Oc2cc(C)cc(C)c2)c1`: the “cytotoxicity increase” value is -5.2% (inactive).

With `N#Cc1ccccc1N`, the “cytotoxicity increase” value is -2.23% (inactive).

Take `Oc1ccccc1Br`: the “cytotoxicity increase” value is 0.467% (inactive).

On to `CCCCCCCCCCCCCCC(Br)C(=O)O` (stereo not given), for which the “cytotoxicity increase” value was 1.66% (inactive).

Consider `CS(=O)(=O)c1ccc(C(=O)C2C(=O)CCCC2=O)c([N+](=O)[O-])c1`, for which the Potency was 44.4 µM (active).

On to `Clc1ccc(CSC(Cn2ccnc2)c2ccc(Cl)cc2Cl)cc1` (stereo not given), for which the “cytotoxicity increase” value is 7.98% [at 35.3 µM] (inactive).

In the case of `CCCCCCCCCCCCCN1CC(C)OC(C)C1` (stereo not given), the “cytotoxicity increase” value is 21.6% (inactive).

As to `N#Cc1c(-c2ccc(Cl)cc2)[nH]c(C(F)(F)F)c1Br`, the Potency was 49 µM (active).

Take `O=c1ssc(Cl)c1Cl`: the Potency is 24.5 µM (active).

As to `c1ccc(Nc2ccc3ccccc3c2)cc1`, the Potency result was “inactive”.

Turning to `CNC(C)Cc1ccc2c(c1)OCO2` (stereo not given), the “cytotoxicity increase” value was 1.6% (inactive).

`CCC(C)(C)C(=O)OC1=C(c2ccc(Cl)cc2Cl)C(=O)OC12CCCCC2`: the “cytotoxicity increase” value is 1.34% (inactive).

Take `CC(C)Oc1cccc(NC(=O)c2ccccc2C(F)(F)F)c1`: the Potency is 1.23 µM (active).

For `COP(N)(=S)OC`, the “cytotoxicity increase” value was -7.64% (inactive).

In the case of `COC[C@H](C)N(C(=O)CCl)c1c(C)csc1C`, the “cytotoxicity increase” value is -0.836% (inactive).

`O=C(CCl)C(Cl)Cl`: the Potency was 27.8 µM (active).

`CC(C)N1C(=O)N(c2ccccc2)CSC1=NC(C)(C)C`: the “cytotoxicity increase” value is 3.25% (inactive).

Consider `CC(=[OH+])/C=C(/C)[O-].CC(=[OH+])/C=C(\C)[O-].CC(=[OH+])/C=C(\C)[O-].[Fe]`, for which the “cytotoxicity increase” value is 10.4% (inactive).

Regarding `O=c1[nH]c2ccccc2n1C1CCN(CCCC(c2ccc(F)cc2)c2ccc(F)cc2)CC1`, the Potency was 49 µM (active) and inactive.

Turning to `O=C(Nc1ccc2[nH]ccc2c1)c1cc2cc(F)ccc2n1Cc1cccc(F)c1`, the “cytotoxicity increase” value was 3.9% (inactive).

Take `c1cc[c]([Sb]([c]2ccccc2)[c]2ccccc2)cc1`: the “cytotoxicity increase” value is 20% (inactive).

Consider `COP(=O)(OC)SCn1c(=O)oc2cc(Cl)cnc21`, for which the “cytotoxicity increase” value is 8.5% (inactive).

With `C[C@@H]1CC[C@@]2(OC1)O[C@H]1[C@@H](O)[C@H]3[C@@H]4CC[C@H]5C[C@@H](O[C@@H]6O[C@H](CO)[C@H](O[C@@H]7O[C@H](CO)[C@@H](O)[C@H](O[C@@H]8OC[C@@H](O)[C@H](O)[C@H]8O)[C@H]7O[C@@H]7O[C@H](CO)[C@@H](O)[C@H](O[C@@H]8O[C@H](CO)[C@@H](O)[C@H](O)[C@H]8O)[C@H]7O)[C@H](O)[C@H]6O)[C@H](O)C[C@]5(C)[C@H]4CC[C@]3(C)[C@H]1[C@@H]2C`, the Potency was 1.64 µM (active).

For the compound `Clc1ccc(COC(Cn2ccnc2)c2ccc(Cl)cc2Cl)cc1` (stereo not given), the Potency was 45.7 µM (active) and 54.7 µM (active) and inactive.

As for `COP(=O)(CCC(=O)NCO)OC`, the “cytotoxicity increase” value is -2.52% (inactive).

On to `Fc1ccc(Oc2ccnc3cc(Cl)cc(Cl)c23)cc1`, for which the “cytotoxicity increase” value is 0.221% (inactive).

For `O=C(NC(=O)c1c(F)cccc1F)Nc1cc(Cl)c(OC(F)(F)C(F)F)c(Cl)c1`, the “cytotoxicity increase” value was -6.16% (inactive).

As for `O=c1[nH]c2ccccc2n1CCCN1CCC(n2c(=O)[nH]c3cc(Cl)ccc32)CC1`, the “cytotoxicity increase” value was 11.2% [at 35.3 µM] (inactive).

For `CC(=O)[O-].[Tl+]`, the “cytotoxicity increase” value was -1.68% (inactive).

Regarding `CCOP(=S)(OCC)SCS(=O)(=O)C(C)(C)C`, the “cytotoxicity increase” value is 11% (inactive).

As for `CCCCCCCCCCBr`, the “cytotoxicity increase” value is -8.3% (inactive).

As for `CCCSP(=O)(OCC)SCCC`, the “cytotoxicity increase” value is -5.28% (inactive).

As to `CCCCCCCCCCCCCCCC[n+]1ccccc1`, the Potency was 34.2 µM (active) [middle of 4 runs].

Take `Clc1ccc(CCC(Cn2ccnc2)Sc2c(Cl)cccc2Cl)cc1` (stereo not given): the “cytotoxicity increase” value is 22.6% [at 35.3 µM] (inactive).

Regarding `CC(=O)/C=C/c1ccc2c(c1)OCO2`, the “cytotoxicity increase” value was -1.41% (inactive).
